The text below walks through data of article PMC4336329 (PLoS ONE, 2015).

Hit rate of the full screen: of about 310,000 compounds, about 14,000 (4.5%) showed an effect of 50% or more. The effect is printed as a negative number. Only a selection was taken, and strong results are over-represented in it overall.
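Note: peak tail current of the secondary pulse compared with the same well before compound.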

In the assay the target is human ether-à-go-go-related gene (hERG) potassium channel (human, UniProt Q12809). Nature of the assay: primary screen, population patch clamp on CHO cells stably expressing hERG; higher = less effect of the substance.
Sequence of human ether-à-go-go-related gene (hERG) potassium channel (Q12809 whole entry, looked up): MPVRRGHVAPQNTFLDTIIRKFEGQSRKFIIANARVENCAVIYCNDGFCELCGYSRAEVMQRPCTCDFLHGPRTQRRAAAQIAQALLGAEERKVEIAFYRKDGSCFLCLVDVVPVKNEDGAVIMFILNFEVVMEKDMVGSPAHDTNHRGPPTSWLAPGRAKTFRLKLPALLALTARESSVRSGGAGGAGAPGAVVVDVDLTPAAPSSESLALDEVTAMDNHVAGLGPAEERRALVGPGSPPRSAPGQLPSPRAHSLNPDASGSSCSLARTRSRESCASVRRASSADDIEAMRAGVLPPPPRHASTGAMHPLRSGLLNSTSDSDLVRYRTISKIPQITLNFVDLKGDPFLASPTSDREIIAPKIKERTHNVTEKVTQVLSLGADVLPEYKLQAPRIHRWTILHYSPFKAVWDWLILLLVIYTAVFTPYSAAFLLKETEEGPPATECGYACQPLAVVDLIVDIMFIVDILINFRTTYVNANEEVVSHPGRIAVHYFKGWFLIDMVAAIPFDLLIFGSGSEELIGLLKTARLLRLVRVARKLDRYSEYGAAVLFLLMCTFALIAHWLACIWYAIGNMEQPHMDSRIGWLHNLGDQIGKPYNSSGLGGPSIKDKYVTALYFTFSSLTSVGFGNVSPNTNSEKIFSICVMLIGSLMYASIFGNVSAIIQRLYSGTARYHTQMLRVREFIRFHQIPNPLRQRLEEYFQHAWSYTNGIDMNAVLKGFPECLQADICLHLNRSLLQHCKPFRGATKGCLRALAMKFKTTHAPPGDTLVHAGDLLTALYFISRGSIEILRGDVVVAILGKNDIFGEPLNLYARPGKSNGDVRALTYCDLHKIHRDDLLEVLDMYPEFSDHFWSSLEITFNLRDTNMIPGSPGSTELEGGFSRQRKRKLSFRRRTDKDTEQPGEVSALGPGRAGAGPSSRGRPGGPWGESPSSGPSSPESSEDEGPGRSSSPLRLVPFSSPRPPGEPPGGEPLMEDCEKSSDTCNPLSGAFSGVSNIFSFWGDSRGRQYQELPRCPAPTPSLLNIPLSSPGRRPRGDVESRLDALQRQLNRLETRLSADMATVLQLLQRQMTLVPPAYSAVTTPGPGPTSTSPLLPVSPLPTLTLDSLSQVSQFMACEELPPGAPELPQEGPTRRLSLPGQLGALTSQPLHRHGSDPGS
`COc1cccc(C(=O)c2c[nH]c(C(=O)NCCCN(C)C)c2)c1`: the “hERG current change (%, negative = inhibition) at 10uM” value is recorded as -4.75%.
With `COc1cc(CC(=O)OCC(=O)Nc2ncc(Cl)cc2Cl)cc(OC)c1OC` the figure was 7.58%; with `CC(=O)c1ccccc1NS(=O)(=O)c1cccc2nonc12`, -52.2%.
In the case of `Cc1cc(Cl)ccc1NC(=O)CN1CCN(C(=O)c2ccco2)CC1` it was -73.6%.
Take `CN(Cc1ccccc1)C(=S)Nc1ccc2nc3n(c(=O)c2c1)CCCCC3`: the “hERG current change (%, negative = inhibition) at 10uM” value is -78.1%.
As to `O=C(Nc1nccs1)C1CCN(S(=O)(=O)c2ccc(Cl)c(C(F)(F)F)c2)CC1`, the “hERG current change (%, negative = inhibition) at 10uM” value is on record as -0.668%.
In the case of `O=C1C=CC(=O)N1c1ccc(I)cc1Cl` it was 18.9%; in that of `COc1cccc(-n2c(CN3CCN(C)CC3)nc3ccc([N+](=O)[O-])cc3c2=O)c1`, -33.1%.
In the case of `Cc1ccc(N(CC2CO2)S(=O)(=O)c2ccccc2[N+](=O)[O-])cc1` (centres unmarked) it was 1.23%.
With `O=C(CSc1nnc(-c2ccncc2)n1-c1ccc(Cl)cc1)NCc1cccs1` the figure was -15.3%; with `COc1ccc(N2CCN(C(=O)c3ccc(Cl)c(S(=O)(=O)N4CCCC4)c3)CC2)cc1`, -31.6%; with `COc1ccc2c(c1)CC/C(=C\C=C\c1ccccc1OC)C2=O`, 8.8%.
Consider `O=C(Cc1ccccc1)NCc1ccc(-n2cccc2)cc1`, for which the “hERG current change (%, negative = inhibition) at 10uM” value is listed as 29.3%.
With `CSc1ccccc1NC(=O)N1CCCC(C(=O)c2ccc3c(c2)OCO3)C1` (centres unmarked) the figure was -39.8%; with `O=C(NNC(=O)C1CCN(c2ncccn2)CC1)c1ccc(Cl)cc1`, 0.113%; with `COc1cc(NC(=O)COC(=O)CCCC2=NS(=O)(=O)c3ccccc3N2)cc(OC)c1`, 14.4%.
`Cn1c(N2CCOCC2)nc2c1c(=O)n(Cc1ccc(Cl)cc1)c(=O)n2C`: the “hERG current change (%, negative = inhibition) at 10uM” value is recorded as -54.5%.
Take `O=C(CN1CCCC1)Nc1ccc(OCc2ccccc2)cc1`: the “hERG current change (%, negative = inhibition) at 10uM” value is listed as -54.1%.
In the case of `COc1ccc(NC(=S)N(CCCN2CCCCC2)Cc2cccs2)cc1` it was -61%.
With `COc1ccc2oc(C(=O)Nc3nccs3)c(C)c2c1` the figure was 16.7%.
With `CC(C)C1CC(CCNCc2ccc(N(C)C)cc2)(c2ccccc2)CCO1` (centres unmarked) the figure was -24.6%; with `O=C(C1CCCN(S(=O)(=O)c2ccc(F)cc2)C1)N1CCCC1` (centres unmarked), 5.78%; with `Nc1nc(SCc2nc3sc4c(c3c(=O)[nH]2)CCCC4)n[nH]1`, 8.47%.
Take `Cc1nn(C)c(Cl)c1CN1CCCC(CCC(=O)NCc2ccccc2F)C1` (centres unmarked): the “hERG current change (%, negative = inhibition) at 10uM” value is recorded as -27%.
Regarding `COC(=O)c1cn(NC(=O)C2CCC(C(C)(C)C)CC2)c(=O)c2ccccc12` (centres unmarked), the “hERG current change (%, negative = inhibition) at 10uM” value is given as 13.7%.
In the case of `CCOc1ccc(S(=O)(=O)Nc2ccc(C(=O)NCC3(N4CCCCC4)CCCCC3)cc2)cc1` it was -45.8%; in that of `CCCCn1c(Nc2ccccc2)nc2ccccc21`, 24.7%; in that of `CCCCNCCOCCOc1ccc(C)cc1Br.O=C(O)C(=O)O`, -32.1%.
In the case of `COc1ccc(N2C(=O)c3ccc(NC(C)=O)cc3C2=O)cc1` it was 20.2%; in that of `COc1cccc(NC(=S)NCCc2ccccn2)c1`, 7.98%.
In the case of `CCN(CC)CCNC(=O)c1ccc(Sc2ccc(Cl)cc2)c(NC(C)=O)c1` it was -61.7%.
With `Cn1c(N)c(C(=O)COC(=O)C2CCCC2)c(=O)n(C)c1=O`, the “hERG current change (%, negative = inhibition) at 10uM” value was -20.6%.
With `CCN1CN(CCc2ccccc2)CNC1=S` the figure was 5.61%; with `COc1ccc(N2CCN(C(=O)C3CCCN(c4ncnc5c4nc4n5CCCCC4)C3)CC2)cc1` (centres unmarked), -68.7%.
For the compound `COc1ccc(-c2cnnc(N/N=C/c3ccc(OC)c(OC)c3)n2)cc1`, the “hERG current change (%, negative = inhibition) at 10uM” value was -35.7%.
As to `O=C(CN1CCOCC1)Nc1ccc(Cl)cc1`, the “hERG current change (%, negative = inhibition) at 10uM” value is reported as -1.12%.
With `O=C(NCCc1ccccc1)c1ccc2nc3cc(Cl)ccc3c(=O)n2c1` the figure was 14.1%.
With `CC(C)c1ccc2c(c1)C(N1CCNCC1)Cc1ccc(F)cc1S2.O.O=C(O)/C=C\C(=O)O` (centres unmarked) the figure was 5.51%; with `Cc1ccc(NC(=O)CN2C(=O)NC3(CCCc4ccccc43)C2=O)c([N+](=O)[O-])c1` (centres unmarked), -75.6%.
In the case of `CCCN1CNC(=S)N(c2cccc(C)c2)C1` it was 17%.
`Cc1ccnc(NC(=O)C2CCN(S(=O)(=O)c3ccc(C)c(C)c3)CC2)c1`: the “hERG current change (%, negative = inhibition) at 10uM” value is given as 4.97%.
As to `CCOC(=O)c1[nH]ncc1CN1CCCC(C(=O)c2ccc(C(C)(C)C)cc2)C1` (centres unmarked), the “hERG current change (%, negative = inhibition) at 10uM” value was -17.6%.
With `O=[N+]([O-])c1ccc(C2(O)CN(c3ccccc3)C3=[N+]2CCS3)cc1.[Br-]` (centres unmarked) the figure was -60.8%; with `Cc1ccc(Cl)cc1N1CCN(CCN)CC1`, -0.374%; with `Nc1cc2c(cc1[N+](=O)[O-])OCCOCCOCCO2`, 0.413%.
Turning to `CSCCCNC(=O)c1ccc(OC2CCN(CCc3ccccc3)CC2)cc1`, the “hERG current change (%, negative = inhibition) at 10uM” value is reported as -75.2%.
With `CC1C/C(=C\c2cccnc2)C(=O)/C(=C/c2cccnc2)C1` (centres unmarked), the “hERG current change (%, negative = inhibition) at 10uM” value is listed as -63.1%.
In the case of `CCC(C(=O)NC1CCCC1)N(C(=O)c1snc(C(N)=O)c1N)c1ccc(OC)c(OC)c1` (centres unmarked) it was 15.5%.
As for `C=CCN(C(=O)C1=NN(C2CCS(=O)(=O)C2)C(=O)CC1)c1nc(-c2ccc([N+](=O)[O-])cc2)cs1` (centres unmarked), the “hERG current change (%, negative = inhibition) at 10uM” value is given as -63.5%.
In the case of `Cc1nnc(NC(=O)c2ccc(S(=O)(=O)N3CCc4ccccc4C3)cc2)o1` it was 8.81%; in that of `CCOc1ccc(S(=O)(=O)N2CCC(C(=O)NCCc3ccccc3)CC2)cc1`, 29.1%.
In the case of `COc1ccc(-n2c(C)nc3sc4c(c3c2=O)CCCC4)cc1`, the “hERG current change (%, negative = inhibition) at 10uM” value was -20.3%.
With `CCCC[N+]12CCC(CC1)C(C(O)(c1ccccc1)c1ccccc1)C2.[Br-]` (centres unmarked) the figure was 5.84%.
With `O=C(COC(=O)c1ccc(Cl)c(S(=O)(=O)NCc2ccccc2)c1)NCC1CCCO1` (centres unmarked) the figure was -53%.
In the case of `COc1cc(CC(C#N)(CO)c2nc3ccccc3[nH]2)ccc1OC(F)F` (centres unmarked) it was -18.9%; in that of `O=C(Cc1cccs1)Nc1ccc(S(=O)(=O)N2CCCCC2)cc1`, 5.37%; in that of `COc1cc(OC)c2ccc(=O)oc2c1C(CC(=O)N1CCOCC1)c1ccc2c(c1)OCO2` (centres unmarked), -0.731%.
With `O=C(CSc1nnc2c(n1)[nH]c1ccc(F)cc12)N1CCOCC1`, the “hERG current change (%, negative = inhibition) at 10uM” value is listed as 5.63%.
In the case of `CCOc1cc(S(=O)(=O)NCC2OCCc3ccccc32)c(OCC)cc1-n1cnnn1` (centres unmarked) it was -21.5%; in that of `O=C(CSc1nnc(SCc2ccccc2)s1)N/N=C/C=C\c1ccco1`, 9.17%; in that of `CCN(c1ccccc1)S(=O)(=O)c1cccc(C(=O)NCC(c2ccco2)N2CCCC2)c1` (centres unmarked), -59.3%.
In the case of `COc1cc(OC)c(OC)cc1CNC(=O)c1ccc(S(=O)(=O)N2CC(C)OC(C)C2)cc1` (centres unmarked) it was -11%; in that of `CCN(C(=O)COc1cccnc1[N+](=O)[O-])C1CCS(=O)(=O)C1` (centres unmarked), -0.18%.
In the case of `COc1cc(C#N)ccc1OCC(=O)Nc1ccc(C)c(S(=O)(=O)N2CCOCC2)c1` it was -36.1%; in that of `OCCNc1c2ccccc2nc2c(F)c(F)c(F)c(F)c12`, 14.6%.
In the case of `CN1CCCN(C(=O)/C=C/c2ccc(Cl)cc2Cl)CC1.Cl`, the “hERG current change (%, negative = inhibition) at 10uM” value is listed as -67%.
Consider `CCOCCCNC(=S)N1CCN(C(=O)C(=O)Nc2ccc(C(=O)OC)cc2)CC1`, for which the “hERG current change (%, negative = inhibition) at 10uM” value was -40.6%.
With `Cc1ccc(S(=O)(=O)CCC(=O)N2CCN(c3ccc(Cl)cc3)CC2)cc1` the figure was -23.8%; with `CC(NC(=O)COc1ccc(S(=O)(=O)N2CCOCC2)cc1)c1ccccc1` (centres unmarked), -4.63%.
As for `CC(C(=O)N1CCN(c2ccccc2)CC1)c1ccc([N+](=O)[O-])cc1` (centres unmarked), the “hERG current change (%, negative = inhibition) at 10uM” value was -42.7%.
With `COC(=O)c1ccccc1N/C=C/C(=O)c1ccc(Br)cc1` the figure was 16.1%; with `COc1ccccc1N1CCN(CCN2C(=O)C3CCCN3C2=O)CC1` (centres unmarked), 12%.
With `O=S(=O)(NC1CCCC1)c1cccc(S(=O)(=O)N2CCC(n3nnc4ccccc43)CC2)c1` the figure was -26%; with `CC(C)c1ccc(NC(=O)[C@H](NC(=O)[C@@H]2Cc3ccccc3CN2)c2ccccc2)cc1`, -6.39%.
In the case of `CCOC(=O)CN1C(=N)N(c2nc(NC(C)C)nc(NC(C)C)n2)CC1=O` it was -73.8%; in that of `CC1=Nc2ccccc2N=C(NC(=O)CSC(=S)N2CCN(C)CC2)C1c1ccccc1` (centres unmarked), -24.2%.
For the compound `COc1ccc(C(=O)c2coc3ccc(O)c(CN4CCCC4)c23)cc1`, the “hERG current change (%, negative = inhibition) at 10uM” value is -73.4%.
With `COc1ccc(COc2cc(-c3cccc(OC)c3)nc3ccc(NC(=O)C(C)C)cc23)cc1`, the “hERG current change (%, negative = inhibition) at 10uM” value is given as 3.04%.
In the case of `COc1cc(NS(=O)(=O)c2ccc(NC(=S)NC(=O)c3ccc(F)cc3)cc2)nc(OC)n1` it was 3.73%; in that of `Cl.OCCNc1nc(Nc2ccc(O)cc2)nc2ccccc12`, -28.6%.
With `CCC(C)NCCC(=O)Nc1ccc(Cl)c(S(=O)(=O)Nc2ccc(Cl)cc2)c1` (centres unmarked) the figure was -53.6%.
With `COc1ccc(C(=O)Nc2ccccc2C(=O)N2CCCCCC2)cc1OC` the figure was -10.5%; with `CCN(CC)CCCNC(=S)Nc1ccc(Br)cc1`, -53.2%; with `CCOc1ccc(C(=O)NCc2cccnc2)cc1[N+](=O)[O-]`, -76%.
Consider `CCOC(=O)c1[nH]ncc1CN1CCC(Cc2ccccc2)(C(=O)OCC)CC1`, for which the “hERG current change (%, negative = inhibition) at 10uM” value turned out to be -35.3%.
With `CCn1ccnc1CN(C)C(=O)CCc1nnc(CCCc2ccccc2)o1` the figure was -7.7%; with `Cc1ccc2c(c1)C(c1ccc(F)cc1)N(C(=O)c1ccccc1Br)CC(=O)N2` (centres unmarked), -16.1%.
With `COc1ccccc1NC(=O)N1CCC(c2nc3cc(C)c(C)cc3[nH]2)CC1` the figure was -53.3%.
With `OCCOCCn1c(C(CO)Nc2nc(-c3ccc(F)cc3)cs2)nc2ccccc21` (centres unmarked) the figure was -29.4%.
As for `Cc1cc(C)n(CC(O)COc2c(C)cccc2C)n1` (centres unmarked), the “hERG current change (%, negative = inhibition) at 10uM” value amounted to -1.28%.
For the compound `CCOc1ccccc1N1CCN(C(=S)Nc2ccc(S(=O)(=O)Nc3ncccn3)cc2)CC1`, the “hERG current change (%, negative = inhibition) at 10uM” value is given as -3.73%.
With `CCOC(=O)N1CCC(=NNC(=O)c2ccc(O)cc2)CC1` the figure was 4.27%.
